# Source: PubChem BioAssay
# Calls of active or inactive are those of the source. Unless noted, the rule behind the calls is not given here.
# Experiments:
# [1] = test system: XIP peptide (Xip251-270) binding; test: XIP fragment 251-270 binding compounds – biochemical, small-molecule microarray, fluorescence 635/667 nm, 0.1 µg/mL protein, primary screen (AID 1182); conditions: fluorescent protein binding, 635 nm, higher = more signal, called active from +8 up or from −8 down
# XIP peptide (Xip251-270) = test: compounds binding XIP fragment 251-270 – biochemical, small-molecule microarray, fluorescence 635/667 nm, 0.5 µg/mL protein, primary screen (AID 1183); conditions: fluorescence 635 nm, higher = more signal
# [2] = blood-stage malaria parasite viability loss – strain 3D7, DAPI fluorescence, 100 nL, primary screen (AID 1184);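 note: parasites grown inside human red blood cells in medium with human serum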; conditions: P. falciparum 3D7 growth, 3 d, higher = more signal
# [3] = target: Homeobox protein Hox-A13 (Mus musculus) (UniProt Q62424); test: disruptors of Hoxa13 oligonucleotide interaction – biochemical, fluorescence polarization, labeled oligonucleotide, primary screen (AID 1185); conditions: Hoxa13:DNA binding, 15 min, higher = more signal, called active from +8 up or from −8 down
# Chain of Homeobox protein Hox-A13 (Mus musculus) (Q62424 whole entry, looked up): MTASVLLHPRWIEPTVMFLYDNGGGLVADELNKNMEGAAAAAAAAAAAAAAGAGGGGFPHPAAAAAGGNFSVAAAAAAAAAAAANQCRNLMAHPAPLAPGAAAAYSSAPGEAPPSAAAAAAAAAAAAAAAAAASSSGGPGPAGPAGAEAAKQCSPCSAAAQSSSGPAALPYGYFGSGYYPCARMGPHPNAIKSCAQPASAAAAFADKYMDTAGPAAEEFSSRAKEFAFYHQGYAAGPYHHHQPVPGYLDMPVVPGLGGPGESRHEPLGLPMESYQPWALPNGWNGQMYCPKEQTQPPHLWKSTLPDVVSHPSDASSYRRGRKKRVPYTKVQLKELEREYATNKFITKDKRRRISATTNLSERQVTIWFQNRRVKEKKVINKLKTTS
# [4] = blockers of DNA damage checkpoint Chk1 activation – imaging, HeLa, hydroxyurea, phospho-Chk1 antibody, percent positive cells, primary screen (AID 1186); conditions: hydroxyurea-induced phospho-Chk1 immunofluorescence imaging, higher = more signal
# [5] = blockers of DNA damage checkpoint Chk1 activation – imaging, HeLa, hydroxyurea, phospho-Chk1 nuclear intensity, primary screen (AID 1187); conditions: hydroxyurea-induced phospho-Chk1 immunofluorescence imaging, higher = more signal
Compound,composite z-score [1],composite z-score (XIP peptide (Xip251-270)),z-score [2],z-score [3],z-score [4],z-score [5]
C=CCC(OC(C)=O)[C@@H]1[C@@H](N(Cc2cccc3ccccc23)C(=O)Cc2ccc(OC)cc2)c2cc(OCCCO)ccc2N1C(=O)c1ccc(-c2ccccc2)cc1 (some centres undefined),0.377 (inactive),0.309,-2.3,-1.94 (inactive),0.577 (inactive),-0.13 (inactive)
C=CC[C@]1(C(=O)N2CCOCC2)COC(c2ccc(OCCCO)cc2)=N1,0.627 (inactive),0.879,-0.813,-6.97 (inactive),-0.374 (inactive),-0.0405 (inactive)
COc1ccc(C#Cc2ccc3c(c2)[C@]2(C(=O)N3)[C@H](C(=O)O)[C@H]3C(=O)O[C@H](c4ccccc4)[C@H](c4ccccc4)N3[C@@H]2c2ccc(O)cc2)cc1,1.14 (inactive),-0.516,-1.47,-6.25 (inactive),-0.366 (inactive),-0.651 (inactive)
C[C@@H]1NC(=O)[C@@H](Cc2ccccc2)NC(=O)[C@@]23C(=O)N[C@@H](Cc4ccccc4)C2[C@H](C)[C@@]2(C)O[C@H]2C3/C=C/C/C=C\CNC1=O (some centres undefined),-0.274 (inactive),0.711,-0.132,-6.78 (inactive),-0.115 (inactive),-0.328 (inactive)
COC(=O)[C@@]1(Cc2ccc(OC)cc2)[C@H]2c3cc(C(=O)N4CCCC4)n(CCc4c[nH]c5ccc(O)cc45)c3C[C@H]2CN1C(=O)c1ccccc1,0.903 (inactive),0.864,-1.44,-4.21 (inactive),0.336 (inactive),0.258 (inactive)
COc1ccc(C(=O)Nc2ccc(CN3C(=O)[C@]4(O[C@H](CC(=O)N5Cc6ccccc6C[C@H]5CO)[C@@H]([Si](C)(C)c5ccc(OC)cc5)[C@@H]4C)c4ccccc43)cc2)cc1,1.22 (inactive),0.775,-2.31,0.247 (inactive),0.714 (inactive),0.329 (inactive)
COc1cc2c(cc1O)C(c1ccc(CN3CCCC3)cc1)N(Cc1cc3c(cc1Br)OCO3)CC2 (centres undefined),0.0473 (inactive),0.723,-2.36,-1.73 (inactive),0.055 (inactive),0.174 (inactive)
COc1ccc(C#Cc2ccc3c(c2)[C@]2(C(=O)N3)[C@H](c3ccc(OCCO)cc3)N3[C@H](c4ccccc4)[C@H](c4ccccc4)OC(=O)[C@H]3[C@@H]2C(=O)NC[C@H](O)c2ccccc2)cc1,0.47 (inactive),0.691,-1.78,-1.01 (inactive),-0.387 (inactive),-0.263 (inactive)
NCCCCCCNC(=O)[C@@H]1C[C@@H]2C(=O)N[C@@H](CCCCN)C(=O)N2[C@@H]1c1ccc(O)cc1,2.07 (inactive),0.739,-0.978,-1.72 (inactive),-0.546 (inactive),-0.123 (inactive)
C=C(COC)C(=O)CC[C@@H](OC(C)=O)c1cccc(OCCO)c1,0.309 (inactive),-0.0276,-0.988,-3.69 (inactive),0.367 (inactive),-0.113 (inactive)
C=CCOC(=O)[C@@H]1[C@H]2C(=O)O[C@H](c3ccccc3)[C@H](c3ccccc3)N2[C@H](c2ccc(OCCOC(=O)[C@@H]3C[C@@H]4C(=O)N[C@@H](CCCC[N+](C)(C)C)C(=O)N4[C@@H]3c3ccc(O)cc3)cc2)[C@@]12C(=O)Nc1ccc(I)cc12,0.481 (inactive),0.808,-1.11,6.56 (inactive),0.355 (inactive),0.521 (inactive)
COc1ccc(C#Cc2ccc3c(c2)[C@]2(C(=O)N3)[C@H](c3ccc(O)cc3)N3[C@H](c4ccccc4)[C@H](c4ccccc4)OC(=O)[C@H]3[C@@H]2C(=O)Nc2nc3ccccc3s2)cc1,-0.52 (inactive),0.77,-1.31,-0.76 (inactive),0.372 (inactive),0.669 (inactive)
COc1ccc([Si](C)(C)[C@H]2[C@H](CC(=O)N(CCO)Cc3ccccc3)O[C@@]3(C(=O)N(C)c4c(Br)cc(C)cc43)[C@@H]2C)cc1,0.159 (inactive),0.334,-2.08,-6.1 (inactive),-1.82 (inactive),-1.22 (inactive)
NC(=O)[C@@]1(Cc2ccccc2)COC(c2ccc(OCCCO)cc2)=N1,0.198 (inactive),-0.959,0.0597,-2.25 (inactive),0.279 (inactive),0.382 (inactive)
CCOC(=O)C1=C[C@@H](C(C)C)N(S(=O)(=O)c2ccc(C)cc2)[C@H]1c1ccc(C(F)(F)F)cc1,0.438 (inactive),0.555,-1.88,-0.498 (inactive),0.389 (inactive),0.112 (inactive)
CC(C)N1C(=O)C[C@@](C(=O)NC2CC2)(c2ccc([N+](=O)[O-])cc2)[C@H]1c1ccc(CO)cc1,0.65 (inactive),0.396,-1.15,-1.81 (inactive),0.254 (inactive),0.529 (inactive)
O=C1O[C@H](c2ccccc2)[C@H](c2ccccc2)N2[C@H]1[C@@H](C(=O)O)[C@]1(C(=O)Nc3ccc(C#CCCO)cc31)[C@H]2c1ccccc1OCCO,0.154 (inactive),0.736,-1.08,-6.55 (inactive),0.55 (inactive),0.175 (inactive)

Compound,composite z-score [1],composite z-score (XIP peptide (Xip251-270)),z-score [2],z-score [3],z-score [4],z-score [5]
CC(C)NC(=O)[C@@]1(c2ccc([N+](=O)[O-])cc2)CC(=O)N(C2CCCCC2)[C@@H]1c1ccc(CO)cc1,1.15 (inactive),0.786,-0.385,-3.11 (inactive),0.127 (inactive),0.0865 (inactive)
COCCOC(=O)N1C(=O)[C@@]2(c3ccccc31)[C@H](c1ccc(O)cc1)N1[C@H](c3ccccc3)[C@H](c3ccccc3)OC(=O)[C@H]1[C@@H]2C(=O)N1CCN(c2ncccn2)CC1,1.84 (inactive),0.787,-1.16,-2.14 (inactive),0.0666 (inactive),0.651 (inactive)
CC(C)C[C@@H]1NC(=O)[C@@H]2C[C@H](C(=O)NCCCCCCN)[C@H](c3cccc(OCCO)c3)N2C1=O,1.6 (inactive),0.891,-0.969,-3.79 (inactive),-0.349 (inactive),-0.207 (inactive)
C=C(/C(=C/C[C@H](OC(=O)c1ccncc1)c1ccc(CO)o1)c1cnc2ccccc2c1)C(C)C,0.276 (inactive),0.647,-0.137,-5.42 (inactive),-0.282 (inactive),-0.39 (inactive)
CC(C)C(CO)N1C(=O)[C@@H]2C3C(=O)OCCC/C=C\[C@H]3OC23C=CCN(c2ccc4ccccc4c2)C(=O)[C@@H]13 (some centres undefined),0.0076 (inactive),0.0118,0.674,-6.34 (inactive),0.467 (inactive),0.516 (inactive)
C=CC[C@@]1(C(=O)NCCCOC)N=C(c2ccc(OCCCO)cc2)O[C@@H]1c1ccccc1N=[N+]=[N-],0.05 (inactive),0.516,-2.29,-6.15 (inactive),-0.679 (inactive),-0.6 (inactive)
[N-]=[N+]=Nc1ccccc1C[C@]1(C(=O)NCCN2CCOCC2)COC(c2ccc(OCCCO)cc2)=N1,0.728 (inactive),0.256,-1.06,-6.04 (inactive),-0.566 (inactive),-0.17 (inactive)
COc1ccc([C@H]2OC[C@@H]3C[C@H](Cc4ccccc4)C(=O)N32)cc1,-0.299 (inactive),0.0713,0.877,-0.716 (inactive),0.311 (inactive),0.0211 (inactive)
COc1ccc(CCNC(=O)[C@@]2(Cc3ccccc3I)c3ccccc3C(=O)N(C3CCCCC3)[C@H]2c2ccc(CO)cc2)cc1,0.898 (inactive),0.372,-2.22,-2.56 (inactive),-0.312 (inactive),-0.543 (inactive)
C=CCNC(=O)[C@@H]1[C@H]2C(=O)O[C@H](c3ccccc3)[C@H](c3ccccc3)N2[C@H](c2ccc(O)cc2)[C@@]12C(=O)N(C(=O)OCCOC)c1ccc(C#CC3=CCCCC3)cc12,0.423 (inactive),0.672,0.608,-0.465 (inactive),-0.472 (inactive),-1.01 (inactive)
COc1cc(NN2C(C(O)c3ccco3)C=CC3C(=O)N(C)C(=O)C32)cc(OC)c1OC (centres undefined),-0.0656 (inactive),-0.423,-0.188,-3.41 (inactive),0.476 (inactive),0.18 (inactive)
CC(C)(C)OC(=O)CC[C@@]1(C(=O)NCC(O)CO)N=C(c2ccc(OCCCO)cc2)O[C@@H]1c1ccccc1CN=[N+]=[N-] (some centres undefined),-0.246 (inactive),0.57,-0.711,-5.44 (inactive),0.436 (inactive),0.71 (inactive)
C=CC[C@]1(C(=O)N2CCCCC2)N=C(c2ccc(OCCCO)cc2)O[C@H]1c1ccccc1CN=[N+]=[N-],0.541 (inactive),0.652,-2.57,-3.9 (inactive),-0.707 (inactive),-1.06 (inactive)
[N-]=[N+]=Nc1ccccc1C[C@]1(C(=O)O)COC(c2ccc(OCCCO)cc2)=N1,1.09 (inactive),0.907,-1.54,-4.69 (inactive),0.0118 (inactive),0.0756 (inactive)
CCCCCC1=C2CNC(C)(C(=O)OC)C=C2C(C)C1=O (centres undefined),-0.22 (inactive),-0.513,0.157,-5.3 (inactive),1.37 (inactive),1.45 (inactive)
CCOC(=O)C[C@H]1[C@H](OC(=O)Cc2ccc3c(c2)OCO3)[C@@H](NC(=O)c2ccc3ccccc3n2)c2cc(OCCCO)ccc2N1C(=O)c1ccccc1,0.269 (inactive),0.256,-1.03,-2.41 (inactive),-0.705 (inactive),-0.277 (inactive)
NC(=O)[C@H]1[C@@H]2C(=O)O[C@@H](c3ccccc3)[C@@H](c3ccccc3)N2[C@@H](c2ccc(OCCO)cc2)[C@]12C(=O)Nc1ccc(C#CCCO)cc12,0.32 (inactive),0.357,0.358,-4.68 (inactive),-0.317 (inactive),-0.838 (inactive)
